Drawing on PubChem BioAssay (EPA / NIEHS), this text covers outcome and AC50 for 13 molecules.

Structures are written as SMILES. Inconclusive results are not listed. Calls of active or inactive are those of the source. How the source made its calls: active means hit-call score of the fitted dose curve at least 0.9, where 1 is the maximum; inconclusive means response in the unintended direction; inactive means score below 0.9.

Sequence of bovine Gamma-Aminobutyric Acid Type A Receptor Agonist (GABAR Agonist), GABRA1 (gene 780973) (P08219 whole entry, looked up): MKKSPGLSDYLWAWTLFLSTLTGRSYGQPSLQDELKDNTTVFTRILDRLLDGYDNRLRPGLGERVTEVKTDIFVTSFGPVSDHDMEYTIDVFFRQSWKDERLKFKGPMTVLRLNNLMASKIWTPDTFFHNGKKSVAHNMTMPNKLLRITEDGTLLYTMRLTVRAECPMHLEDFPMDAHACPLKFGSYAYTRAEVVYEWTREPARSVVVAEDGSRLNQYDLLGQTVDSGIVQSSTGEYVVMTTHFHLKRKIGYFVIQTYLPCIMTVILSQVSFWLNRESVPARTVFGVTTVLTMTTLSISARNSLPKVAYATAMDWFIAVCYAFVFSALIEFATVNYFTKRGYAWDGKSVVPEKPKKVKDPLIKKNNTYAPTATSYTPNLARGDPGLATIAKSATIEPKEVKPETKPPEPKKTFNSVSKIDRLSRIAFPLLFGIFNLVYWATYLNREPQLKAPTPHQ

Test system in one assay: not listed separately
Kind of assay: NVS_IC_rCaBTZCHL: NovaScreen (NVS) Ion Channel Assay for Calcium Channel, Type L, Benzothiazepine Site (CaBTZCHL) (AID 2283337). The essentials:
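Test chemicals were added to rat cortical membranes and incubated 1.5 h with a tritiated or iodinated radioligand for the benzothiazepine site. Bound ligand was separated by filtration and counted. Actives from the 25 uM duplicate screen were retested in concentration series.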
As for `CC(C)C(=O)Nc1ccc([N+](=O)[O-])c(C(F)(F)F)c1`, the outcome was inactive.

On to `C=CCc1cc(S(=O)(=O)c2ccc(O)c(CC=C)c2)ccc1O`, for which the outcome was inactive.

Consider `CCCCCCCCN(C)C`, for which the result was inactive.

Take `CCn1nc(C)c2c1C(=O)NCC(c1ccc(O)cc1)=N2`: the outcome was inactive.

In general, AC50 refers to the concentration at which the activity in the assay is half-maximal. Consider `COc1cc(C(C)C)c2c(c1)S(=O)(=O)N(COc1cc(=O)n3cccc(OCCN4CCCCC4)c3n1)C2=O`, for which the AC50 was 3.14 µM (active).

`c1ccc(C(O[C@@H]2CCCN(CCc3ccc4c(c3)OCO4)C2)c2ccccc2)cc1`: the AC50 was 0.428 µM (active).

On to `Cc1nccn1-c1ccc(Sc2cccc(C3(C(N)=O)CCOCC3)c2)cc1`, for which the result was inactive.

The target of the next assay is bovine Gamma-Aminobutyric Acid Type A Receptor Agonist (GABAR Agonist), GABRA1 (gene 780973) (UniProt P08219). In words: NVS_LGIC_bGABAR_Agonist: NovaScreen (NVS) Ligand-Gated Ion Channel Assay for bovine Gamma-Aminobutyric Acid Type A Receptor Agonist (GABAR Agonist) (AID 2283338). The method, boiled down:
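Radioligand binding to bovine cerebellar membranes in agonist format, read by filter-based scintillation counting after 1 h. Primary screen in duplicate at 25 uM, with actives followed in concentration series. Gain of signal versus DMSO.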
As for `CC(=O)c1ccccc1`, the call was inactive.

For the molecule `CCc1ccc(O)c(C(C)(C)C)c1`, the molecule was called inactive.

As for `CCCCCCOC(=O)CC(CC(=O)OCCCCCC)(OC(=O)CCC)C(=O)OCCCCCC`, the result was inactive.

As to `O=C1CN(N=Cc2ccc([N+](=O)[O-])o2)C(=O)N1`, the outcome was inactive.

For `NC(=O)N1c2ccccc2C=Cc2ccccc21`, the outcome was inactive.

As for `OC(Cn1cncn1)(Cn1cncn1)c1ccc(F)cc1F`, the molecule was classed as inactive.
